In assay [1] the target is Estrogen receptor (Homo sapiens) (UniProt P03372). In words: qHTS assay for small molecule agonists of estrogen receptor alpha signaling (AID 588514). Also: nearly all actives have a fitted effect of over 70% in size. Also: potency is read from the fitted curve at half-maximal effect.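 As to activation: 0% = vehicle only and 100% = reference agonist.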 In outline:
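ER-alpha-UAS-bla GripTite HEK 293 cells in medium with 2% charcoal/dextran-treated FBS were treated with compound titrations at 37 C for 18 hrs; beta-lactamase reporter read by CCF4 fluorescence after 2 hrs at RT.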
On the technique in general: In qHTS, concentration-response curves come from the screen itself.

Assay [2] has as its target Bile acid receptor (Homo sapiens) (UniProt Q96RI1). The experiment in a line: qHTS assay for small molecule antagonists of farnesoid X receptor signaling (AID 588526). Also: % is scaled to controls: 0 for no effect and ±100 for the full control effect. An outline of the steps: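 Concentration-response titrations were fitted to the Hill equation for half-maximal inhibition and maximal response, with data normalised to 50 uM chenodeoxycholic acid and DMSO control wells. Cells: FXR-UAS-bla HEK293T, dialyzed FBS.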

The target in assay [3] is Glucocorticoid receptor (Homo sapiens) (UniProt P04150). In words: qHTS assay for small molecule agonists of glucocorticoid receptor signaling (AID 588532; active = well fitted curve in the direction sought with a large enough effect in the signal ratio, with a control signal flat; the % refers to the signal ratio;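 also: 100% = dexamethasone at 0.1 µM and 0% = DMSO only wells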). Conditions: HeLa MMTV-bla, beta-lactamase ratio, agonist, 18 h; stronger effect = higher value; percent of dexamethasone control, DMSO zero. An outline of the steps: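 Stimulation of a glucocorticoid response element-driven beta-lactamase gene was measured in HeLa cells. Responses were scaled between DMSO basal and 0.1 uM dexamethasone, then fitted for half-maximal stimulation.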

The nature of assay [4]: qHTS assay for small molecule antagonists of peroxisome proliferator-activated receptor delta signaling (AID 588535; active = well fitted inhibition curve with a large enough effect in the signal ratio, with a control signal flat, not every such curve was filed as active; the % refers to the signal ratio;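 as to max response: cells co-treated with a PPAR-delta agonist as stimulator during compound exposure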). As to conditions: HEK293T PPARd-UAS-bla, beta-lactamase FRET ratio, 18 h; 460 nm channel. In outline:
(§1)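 GeneBLAzer PPAR-delta-UAS-bla HEK293T cells in medium with 2% charcoal/dextran FBS were preincubated 5 hrs at 37 C, then given compounds, incubated 18 hrs at 37 C, and read by CCF4 beta-lactamase fluorescence; IC50 from Hill fits.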

The target in assay [5] is Peroxisome proliferator-activated receptor delta (Homo sapiens) (UniProt Q03181). The assay is described as above. In outline: as §1
Assay [6] concerns the target Vitamin D3 receptor (Homo sapiens) (UniProt P11473). In words: qHTS assay for small molecule antagonists of vitamin D receptor signaling (AID 588541).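 Also: receptor activated by calcitriol during compound treatment; series mostly up to about 77 µM; % is scaled to controls: 0 for no effect and ±100 for the full control effect.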 An outline of the steps: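 VDR-UAS-bla HEK293T cells (2000/well, 2% charcoal-stripped FBS) were treated with titrated compounds plus 1-alpha,25-dihydroxyvitamin D3 (50 nM or 3 nM final) for 16 h at 37 C. CCF4 beta-lactamase fluorescence was read; Hill fits gave IC50.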

Assay [7] has the same target. The experiment in a line: qHTS assay for small molecule agonists of vitamin D receptor signaling (AID 588543).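 Also: 0% = DMSO basal and 100% = reference agonist control.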 An outline of the steps: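 Reporter cells (HEK293T, VDR-UAS-bla) were seeded in medium with 2% charcoal-stripped serum and incubated 5 h, then compounds in concentration series were added for 16 h at 37 °C. Stimulation was scaled between DMSO basal and 50 nM 1α,25-dihydroxyvitamin D3.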

Assay [8] can be described thus: qHTS assay for small molecule agonists of retinoid X receptor alpha signaling (AID 588544).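 As to activation: 0% = DMSO basal wells and 100% = reference agonist.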 As to conditions: HEK293T RXRa-UAS-bla, beta-lactamase reporter, 18 h; 530 nm emission.
Assay [9] addresses Retinoic acid receptor RXR-alpha (Homo sapiens) (UniProt P19793). The assay is described as above.
Assay [10] has as its target Thyroid hormone receptor beta (Homo sapiens) (UniProt P10828). The experiment in a line: qHTS assay for small molecule agonists of thyroid hormone receptor beta signaling (AID 588545).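 Also: 0% = DMSO only and 100% = 10 nM T3.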 In outline:
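TR-UAS-bla GripTite HEK 293 cells (2500/well, medium with 2% charcoal/dextran FBS) were treated in agonist mode for 18 h at 37 C, titrated. Beta-lactamase was read by CCF4 ratio after 2 h; normalized to 10 nM T3 (100%) and DMSO, Hill-fitted for EC50 and efficacy.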

Assay [11] in a line: qHTS assay for small molecule antagonists of retinoid X receptor alpha signaling (AID 588546).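 Also: cells stimulated with 9-cis-retinoic acid as agonist; % is scaled to controls: 0 for no effect and ±100 for the full control effect.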 Conditions: HEK293T RXRa-UAS-bla, beta-lactamase ratio, antagonist mode; measured here: W530 green channel, cytotoxicity proxy. In outline:
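Beta-lactamase reporter inhibition, read as CCF4 fluorescence ratio (ex 405, em 460/530 nm) after 2 h at RT. HEK293T UAS-bla cells, 2500/well, were stimulated with 9-cis-RA at 500 or 100 nM final alongside test compound for 18 h at 37 C.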

Assay [12] concerns the target Thyroid hormone receptor beta (Homo sapiens) (UniProt P10828). The experiment in a line: qHTS assay for small molecule antagonists of thyroid hormone receptor beta signaling (AID 588547; active = well fitted inhibition curve with a large enough effect in the signal ratio, with a control signal flat, not every such curve was filed as active; the % refers to the signal ratio;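 also: cells stimulated with 0.4 nM T3 agonist during compound exposure; series mostly up to about 77 µM; % is scaled to controls: 0 for no effect and ±100 for the full control effect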). Conditions: TR-UAS-bla HEK293, beta-lactamase ratio, antagonist mode, 18 h. In outline: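 TR-UAS-bla GripTite HEK293 cells in 2% charcoal/dextran FBS medium were preincubated 4 h at 37 C, given compound (0.59 nM to 92 uM) plus 0.4 nM T3 (final) for 18 h, then CCF4 for 2 h at RT; Hill fit gave IC50.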

Assay [13] has as its target Voltage-gated inwardly rectifying potassium channel KCNH2 (Homo sapiens) (UniProt Q12809). The experiment in a line: qHTS Assay for Small Molecule Inhibitors of the Human hERG Channel Activity (AID 588834; active = well fitted curve in the direction sought with a large enough effect; an effect the other way counts as inactive or inconclusive;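 also: lower thallium flux fluorescence means stronger hERG block; nearly all actives have a fitted effect of over 50% in size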; also: potency is read from the fitted curve at half-maximal effect). An outline of the steps: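 hERG-BacMam U2OS, 2000 cells/well; 0.7X FluxOR loading 1 hr RT dark; cpd ~10 min 37 °C; stim buffer; FDSS fluorescence 2 min @ 1 s; AC50 Hill fit.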

In assay [14] the target is Luciferin 4-monooxygenase (Photinus pyralis) (UniProt P08659). In words: Biochemical firefly luciferase enzyme assay for NPC (AID 624030; active = well fitted curve in the direction sought with a large enough effect; an effect the other way counts as inactive or inconclusive;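 also: purified P. pyralis luciferase at 10 nM with luciferin and ATP substrate; series mostly up to about 59 µM; 0% = DMSO and -100% = full luciferase inhibition by PTC124 control; nearly all actives have a fitted effect of over 70% in size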). In outline:
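Counter-screen for direct inhibition of the luciferase enzyme by approved-drug library compounds, run at 10 nM enzyme in 50 mM Tris acetate (final). Luminescence was read within 5 min of enzyme-buffer addition and normalized to PTC124 versus DMSO (0%).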

Assay [15] in a line: S16 Schwann cell viability assay (CellTiter-Glo assay) (AID 624031; active = well fitted curve in the direction sought with a large enough effect; an effect the other way counts as inactive or inconclusive;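 also: cellular ATP luminescence as a viability measure; series mostly up to about 58 µM; plate controls were DMSO-treated cells for no effect and cell-free wells for full effect; nearly all actives have a fitted effect of over 70% in size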). An outline of the steps:
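Native S16 rat Schwann cells in DMEM/10% FBS without phenol red were incubated overnight, then exposed to compounds for 24 h at 37 °C/5% CO2. Viability was read as ATP luminescence (CellTiter-Glo), normalized to no-cell wells and DMSO (0%).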

A short description of assay [16]: S16 Schwann cell PMP22 intronic element firefly luciferase assay (AID 624032; active = well fitted curve in the direction sought with a large enough effect; an effect the other way counts as inactive or inconclusive;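 also: series mostly up to about 58 µM; plate controls were DMSO for no effect and PTC124 positive control mean for full effect; nearly all actives have a fitted effect of over 30% in size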). An outline of the steps:
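Rat S16 Schwann cells stably carrying a PMP22 intronic element-driven Fluc reporter were seeded overnight, then exposed to compounds for 24 h at 37 °C. Luminescence was normalized to PTC124 (positive control) and DMSO (0% activity).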

The target of assay [17] is Glucocorticoid receptor (Homo sapiens) (UniProt P04150). The experiment in a line: qHTS assay for small molecule antagonists of glucocorticoid receptor signaling (AID 588533; active = well fitted inhibition curve with a large enough effect in the signal ratio, with a control signal flat, not every such curve was filed as active; the % refers to the signal ratio). In outline: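 Antagonist-mode qHTS: compound titrations added to GRE-bla HeLa cells, then dexamethasone 2 nM final; 18 h, 37 C. CCF4 FRET fluorescence normalized to dexamethasone and DMSO; IC50 from Hill fit.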

Assay [18] has as its target Peroxisome proliferator-activated receptor gamma (Homo sapiens) (UniProt P37231). In words: qHTS assay for small molecule antagonists of peroxisome proliferator-activated receptor gamma signaling (AID 588537; active = well fitted inhibition curve with a large enough effect in the signal ratio, with a control signal flat, not every such curve was filed as active; the % refers to the signal ratio;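 also: reporter cells co-stimulated with 50 nM rosiglitazone agonist during compound treatment; % of control where 0% means no effect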). An outline of the steps: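 PPAR-gamma-UAS-bla HEK293 cells (3000/well, 1% charcoal/dextran-stripped FBS) were preincubated 6-6.5 h at 37 C, given titrated compounds, then stimulated with 50 nM rosiglitazone for 16 h. Beta-lactamase activity was read with CCF4 dye; IC50 came from Hill fits.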

Where “and” joins values, the source holds several entries; their conditions need not be identical. Equal values may be shown once. Results filed as inconclusive are left out. Calls of active or inactive are those of the source. Unless noted, calls follow the shape of the full dose curve.

Peroxisome proliferator-activated receptor delta (Homo sapiens), sequence (Q03181 whole entry, looked up): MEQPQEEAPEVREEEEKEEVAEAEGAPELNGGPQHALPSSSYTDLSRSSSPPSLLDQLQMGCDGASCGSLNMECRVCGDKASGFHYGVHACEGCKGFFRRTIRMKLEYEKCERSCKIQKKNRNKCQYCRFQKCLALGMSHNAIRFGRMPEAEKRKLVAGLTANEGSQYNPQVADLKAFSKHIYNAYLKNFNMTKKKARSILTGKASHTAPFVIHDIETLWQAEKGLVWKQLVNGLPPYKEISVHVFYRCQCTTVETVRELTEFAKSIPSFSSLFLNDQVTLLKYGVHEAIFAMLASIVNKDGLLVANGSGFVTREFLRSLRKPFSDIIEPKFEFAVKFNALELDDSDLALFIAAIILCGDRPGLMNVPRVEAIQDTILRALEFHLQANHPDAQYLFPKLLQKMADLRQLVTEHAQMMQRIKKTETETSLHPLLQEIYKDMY
Vitamin D3 receptor (Homo sapiens), sequence (P11473 whole entry, looked up): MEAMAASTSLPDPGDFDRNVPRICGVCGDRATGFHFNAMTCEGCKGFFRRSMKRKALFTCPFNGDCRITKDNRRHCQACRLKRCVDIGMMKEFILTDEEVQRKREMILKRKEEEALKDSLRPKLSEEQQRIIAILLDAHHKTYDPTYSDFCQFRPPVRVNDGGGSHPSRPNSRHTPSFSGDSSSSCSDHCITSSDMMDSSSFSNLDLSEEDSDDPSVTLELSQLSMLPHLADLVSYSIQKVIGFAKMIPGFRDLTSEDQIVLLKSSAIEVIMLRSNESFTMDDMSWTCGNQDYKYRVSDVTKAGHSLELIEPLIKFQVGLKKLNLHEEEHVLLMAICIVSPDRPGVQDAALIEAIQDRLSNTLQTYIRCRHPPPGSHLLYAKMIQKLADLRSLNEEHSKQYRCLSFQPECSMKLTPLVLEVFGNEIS
Retinoic acid receptor RXR-alpha (Homo sapiens), sequence (P19793 whole entry, looked up): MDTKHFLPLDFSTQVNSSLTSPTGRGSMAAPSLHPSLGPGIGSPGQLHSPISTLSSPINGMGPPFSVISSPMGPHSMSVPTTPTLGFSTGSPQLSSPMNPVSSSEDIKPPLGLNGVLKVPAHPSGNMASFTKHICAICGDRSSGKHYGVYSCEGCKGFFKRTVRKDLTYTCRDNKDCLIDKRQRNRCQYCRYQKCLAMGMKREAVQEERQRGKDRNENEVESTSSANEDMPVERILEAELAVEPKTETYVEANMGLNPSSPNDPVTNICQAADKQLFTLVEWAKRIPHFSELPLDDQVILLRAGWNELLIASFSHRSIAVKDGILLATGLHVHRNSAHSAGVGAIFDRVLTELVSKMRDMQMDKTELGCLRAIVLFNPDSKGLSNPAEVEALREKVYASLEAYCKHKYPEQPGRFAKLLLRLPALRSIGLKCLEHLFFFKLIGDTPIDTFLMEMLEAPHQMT
Thyroid hormone receptor beta (Homo sapiens), sequence (P10828 whole entry, looked up): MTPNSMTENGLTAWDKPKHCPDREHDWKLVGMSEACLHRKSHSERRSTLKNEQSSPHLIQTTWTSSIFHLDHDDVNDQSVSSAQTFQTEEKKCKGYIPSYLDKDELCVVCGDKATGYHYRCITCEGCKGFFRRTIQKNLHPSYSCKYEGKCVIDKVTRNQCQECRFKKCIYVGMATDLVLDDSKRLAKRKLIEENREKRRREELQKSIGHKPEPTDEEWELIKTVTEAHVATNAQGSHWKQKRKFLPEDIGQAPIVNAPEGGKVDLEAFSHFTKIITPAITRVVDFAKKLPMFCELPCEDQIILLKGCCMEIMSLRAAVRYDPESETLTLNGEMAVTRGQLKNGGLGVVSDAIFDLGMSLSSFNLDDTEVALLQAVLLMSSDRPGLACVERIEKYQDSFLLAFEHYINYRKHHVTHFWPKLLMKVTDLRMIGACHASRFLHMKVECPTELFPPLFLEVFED
Voltage-gated inwardly rectifying potassium channel KCNH2 (Homo sapiens), sequence (Q12809 whole entry, looked up): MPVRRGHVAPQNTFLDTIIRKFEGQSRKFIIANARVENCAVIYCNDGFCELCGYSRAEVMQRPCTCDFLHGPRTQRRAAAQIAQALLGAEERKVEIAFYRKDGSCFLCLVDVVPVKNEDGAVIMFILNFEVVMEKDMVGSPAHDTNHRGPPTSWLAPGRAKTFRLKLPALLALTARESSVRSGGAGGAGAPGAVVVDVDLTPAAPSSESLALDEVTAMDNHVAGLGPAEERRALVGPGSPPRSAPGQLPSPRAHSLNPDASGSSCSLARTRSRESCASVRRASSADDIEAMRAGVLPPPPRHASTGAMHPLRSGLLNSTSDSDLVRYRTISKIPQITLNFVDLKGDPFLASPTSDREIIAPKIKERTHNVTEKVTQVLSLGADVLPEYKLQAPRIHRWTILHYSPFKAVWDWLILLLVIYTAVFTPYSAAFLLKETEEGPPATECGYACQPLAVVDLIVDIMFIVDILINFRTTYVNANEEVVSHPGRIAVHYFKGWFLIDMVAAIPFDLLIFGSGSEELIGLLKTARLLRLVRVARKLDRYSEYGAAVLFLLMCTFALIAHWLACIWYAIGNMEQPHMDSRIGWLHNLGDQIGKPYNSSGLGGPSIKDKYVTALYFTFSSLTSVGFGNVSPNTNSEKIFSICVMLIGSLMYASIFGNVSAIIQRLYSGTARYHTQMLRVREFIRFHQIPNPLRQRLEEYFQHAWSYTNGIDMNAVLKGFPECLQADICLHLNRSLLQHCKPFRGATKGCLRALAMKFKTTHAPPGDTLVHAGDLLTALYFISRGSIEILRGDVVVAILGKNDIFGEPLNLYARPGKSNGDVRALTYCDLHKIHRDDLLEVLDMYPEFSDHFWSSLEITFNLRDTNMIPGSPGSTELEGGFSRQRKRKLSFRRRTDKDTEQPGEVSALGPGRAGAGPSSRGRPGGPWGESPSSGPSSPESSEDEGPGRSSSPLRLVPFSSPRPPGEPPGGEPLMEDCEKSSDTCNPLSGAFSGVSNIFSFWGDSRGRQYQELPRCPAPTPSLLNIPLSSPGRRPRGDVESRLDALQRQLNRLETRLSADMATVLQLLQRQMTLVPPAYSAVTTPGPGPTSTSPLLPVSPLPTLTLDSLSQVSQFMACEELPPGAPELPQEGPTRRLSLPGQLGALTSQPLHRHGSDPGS
Glucocorticoid receptor (Homo sapiens), sequence (P04150 whole entry, looked up): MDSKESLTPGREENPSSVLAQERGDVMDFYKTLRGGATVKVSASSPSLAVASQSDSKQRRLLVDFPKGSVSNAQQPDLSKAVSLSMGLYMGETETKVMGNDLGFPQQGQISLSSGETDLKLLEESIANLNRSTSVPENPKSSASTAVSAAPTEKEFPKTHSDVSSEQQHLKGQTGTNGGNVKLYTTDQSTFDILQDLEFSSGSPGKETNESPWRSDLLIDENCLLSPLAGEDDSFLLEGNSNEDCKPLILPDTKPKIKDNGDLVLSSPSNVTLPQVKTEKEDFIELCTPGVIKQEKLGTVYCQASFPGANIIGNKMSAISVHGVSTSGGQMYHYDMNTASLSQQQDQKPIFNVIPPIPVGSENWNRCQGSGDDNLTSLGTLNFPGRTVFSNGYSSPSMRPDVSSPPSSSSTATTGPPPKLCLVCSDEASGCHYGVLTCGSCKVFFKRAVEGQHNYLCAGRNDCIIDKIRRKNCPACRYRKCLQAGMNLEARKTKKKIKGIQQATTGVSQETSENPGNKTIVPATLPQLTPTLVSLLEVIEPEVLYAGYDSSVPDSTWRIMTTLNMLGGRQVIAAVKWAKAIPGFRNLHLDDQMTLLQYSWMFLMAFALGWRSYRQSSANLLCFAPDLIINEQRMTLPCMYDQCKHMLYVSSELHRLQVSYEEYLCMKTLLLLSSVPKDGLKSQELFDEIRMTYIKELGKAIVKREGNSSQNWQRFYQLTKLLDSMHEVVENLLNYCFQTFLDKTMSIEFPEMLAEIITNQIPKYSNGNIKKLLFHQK
Estrogen receptor (Homo sapiens), sequence (P03372 whole entry, looked up): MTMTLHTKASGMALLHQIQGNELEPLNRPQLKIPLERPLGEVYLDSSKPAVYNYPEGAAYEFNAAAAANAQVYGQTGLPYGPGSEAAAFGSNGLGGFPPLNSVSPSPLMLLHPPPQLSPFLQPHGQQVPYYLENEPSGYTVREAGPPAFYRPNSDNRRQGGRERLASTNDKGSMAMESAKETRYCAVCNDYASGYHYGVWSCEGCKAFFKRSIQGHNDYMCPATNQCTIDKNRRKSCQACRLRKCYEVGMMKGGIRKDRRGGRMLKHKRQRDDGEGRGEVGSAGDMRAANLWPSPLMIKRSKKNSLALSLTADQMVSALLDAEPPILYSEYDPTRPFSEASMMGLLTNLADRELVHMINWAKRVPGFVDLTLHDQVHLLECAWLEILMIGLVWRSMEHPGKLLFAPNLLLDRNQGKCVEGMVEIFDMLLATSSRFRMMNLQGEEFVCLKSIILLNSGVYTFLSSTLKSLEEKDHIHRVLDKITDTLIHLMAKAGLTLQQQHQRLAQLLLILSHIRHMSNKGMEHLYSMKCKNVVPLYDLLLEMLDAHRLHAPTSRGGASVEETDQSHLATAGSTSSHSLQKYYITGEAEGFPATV
Luciferin 4-monooxygenase (Photinus pyralis), sequence (P08659 whole entry, looked up): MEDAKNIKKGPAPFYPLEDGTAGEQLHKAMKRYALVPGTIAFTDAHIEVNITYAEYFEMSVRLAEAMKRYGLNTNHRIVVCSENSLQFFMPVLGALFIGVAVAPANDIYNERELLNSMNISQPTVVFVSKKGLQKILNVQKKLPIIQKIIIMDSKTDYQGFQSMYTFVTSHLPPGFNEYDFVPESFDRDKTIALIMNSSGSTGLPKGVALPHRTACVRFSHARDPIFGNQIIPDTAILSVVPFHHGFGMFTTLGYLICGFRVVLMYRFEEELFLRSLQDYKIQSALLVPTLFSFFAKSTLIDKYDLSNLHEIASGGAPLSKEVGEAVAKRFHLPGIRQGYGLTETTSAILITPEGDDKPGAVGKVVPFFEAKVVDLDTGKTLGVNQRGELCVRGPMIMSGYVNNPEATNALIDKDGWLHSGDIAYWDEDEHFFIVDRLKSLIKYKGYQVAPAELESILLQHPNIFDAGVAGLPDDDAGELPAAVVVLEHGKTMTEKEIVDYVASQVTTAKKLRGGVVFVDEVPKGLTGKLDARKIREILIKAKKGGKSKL

As to `O=CCCCC=O`, the Potency result in [1], in assay [2], in [13], in assay [14], in assay [15] and in [16] was “inactive” throughout. In addition, the activation in [3] was 5.8% (inactive). The figures for the max response in assay [4], in assay [8] and in [11] were 37.6%, 18.3% and -9.66%, respectively. Moreover, the compound was called inactive in [5], in [6], in [7], in [9] and in assay [10]. Moreover, the activity change % (negative = inhibition) in assay [12] is 0.64% (inactive).
Take `CCCCCCCC(=O)O`: the Potency result in assay [1], in [13], in assay [14], in assay [15] and in assay [16] was “inactive” each time. Also, the compound was classed as inactive in assay [17], in assay [6], in assay [7], in assay [9] and in [10]. Further, the max response was 23.4% and -6.86% in [8]; -6.98% and -8.84% in [11]. Moreover, the activity change % (negative = inhibition) in assay [12] was 8.96% (inactive) and 0.409% (inactive).
Regarding `CCOC(=O)C1=CC2(CC)CCCN3CCc4c(n1c1ccccc41)C32` (configuration not stated), the Potency in assay [13] was 89.1 nM (active).
With `CCCCCCCC/C=C\CCCCCCCC(=O)O`, the Potency entry in assay [1], in [2], in assay [13], in [14] and in assay [15] was “inactive” each time. Also, in assay [3], the activation is -2.91% (inactive) and 1.43% (inactive). Also, the call in assay [17], in [5], in assay [9] and in assay [10] was inactive. Besides, the max response in assay [4] was 18% and 10.3%; in [8], -22.4% and -10.3%; in [11], -6.26% and -12.6%. Moreover, the activity change % (negative = inhibition) in assay [12] was -12.5% (inactive).
As to `CC1=C(/C=C/C(C)=C/C=C/C(C)=C/CO)C(C)(C)CCC1`, the Potency in [1] is 3160 nM (active). Moreover, the compound was classed as inactive in assay [6], in assay [7] and in assay [10]. Further, the max response in assay [11] was 23.5% and 17%. Besides, the activity change % (negative = inhibition) in [12] was 7.96% (inactive) and 4.62% (inactive). In addition, the Potency result in [14] and in assay [15] was “inactive” each time.
Regarding `CC(Oc1ccccc1)C(=O)N[C@@H]1C(=O)N2[C@@H]1SC(C)(C)[C@@H]2C(=O)O` (some centres not stated), the Potency result in [13] was “inactive”.
For the compound `Cc1ccccc1`, the activation in assay [3] is -1.45% (inactive) and 2.79% (inactive). Further, the compound was called inactive in [17], in assay [5], in assay [18], in assay [6], in assay [7] and in assay [9]. The result in assay [10] was inactive. The max response was 1.03% and 40.9% in assay [4]; -1.14% and 7.93% in assay [8]; -4.05% and 9.42% in [11]. For the same compound, the Potency result in assay [13], in assay [14] and in assay [15] was “inactive” in each case.

The record behind these values is PubChem BioAssay (NCATS).
